From the supplement of paper PMC10720658
± gives the standard deviation of the averaged measurements.

test system: AEK1 (Tb927.3.2440); assay: percent reduction in TR-FRET probe signal relative to DMSO control; higher = stronger displacement of ATP-site probe (binding); conditions: 1 µM; incubation time 1 h

Structure (SMILES) | percent reduction in TR-FRET probe signal [%]
Cc1cnc(NC(=O)Nc2cc(Br)c(C)cc2OC[C@@H]2CNCCO2)cn1 | 9.29 ± 6.3
CNC(=O)c1ccccc1Nc1nc(Nc2ccc(N3CCOCC3)cc2OC)ncc1Cl | 25.1 ± 15
CCOC(=O)c1cnc2ccc(-c3cncc(NS(=O)(=O)c4ccccc4)c3)cn12 | -3.6 ± 8.8
O=C(c1ccc(Nc2nccc(-c3cc4ccccc4s3)n2)cc1)N1CCC(N2CCCC2)CC1 [IKK-16 (IKK Inhibitor VII)] | 4.07 ± 9.4
Oc1c(F)cc(-c2cnccc2-c2ccc(N3CCOCC3)cc2)cc1F | 8.04 ± 13
Cc1cc(Nc2ncc(Cl)c(Nc3ccccc3S(=O)(=O)C(C)C)n2)c(OC(C)C)cc1C1CCNCC1 | -7.62 ± 8.9
Cc1cc(N2CCOCC2)cc2[nH]c(-c3c(NC[C@@H](O)c4cccc(Cl)c4)cc[nH]c3=O)nc12 | 21.7 ± 13
CC(C)(C)c1cc(NC(=O)Nc2ccc(-c3cn4c(n3)sc3cc(OCCN5CCOCC5)ccc34)cc2)no1 [Quizartinib (AC220)] | 9.26 ± 2.9
Cc1cnc(Nc2ccc(N3CCN(C)CC3)cc2)nc1Nc1cccc(S(=O)(=O)NC(C)(C)C)c1 | 5.49 ± 1.9
CN1CCN(CCOc2cc(OC3CCOCC3)c3c(Nc4c(Cl)ccc5c4OCO5)ncnc3c2)CC1 [Saracatinib (AZD0530)] | 11.4 ± 13
CS(=O)(=O)O.O=C(Nc1cccc(Cl)c1)Nc1ncc(CCNc2ncnc3ccsc23)s1 [SNS-314 Mesylate] | 0.813 ± 5
CO[C@H]1C[C@@H]2CC[C@@H](C)[C@@](O)(O2)C(=O)C(=O)N2CCCC[C@H]2C(=O)O[C@H]([C@H](C)C[C@@H]2CC[C@H](n3cnnn3)[C@H](OC)C2)CC(=O)[C@H](C)/C=C(\C)[C@@H](O)[C@@H](OC)C(=O)[C@H](C)C[C@H](C)/C=C/C=C/C=C/1C [Zotarolimus(ABT-578)] | -16.6 ± 5
